Data on 6 compounds can be found in PubChem BioAssay (NCI).

Compounds without any hit were thinned out: in the full panel of roughly 83,000, 20% have a hit.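 Assay: single dose, 48 h. Readout: percent growth (0 = no net growth; negative = cell death). Active: <10.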 Values without a mark were called inactive. Activity calls are given as the source filed them.

What all share (experiment): NCI-60 one-dose screen, 48 h (100 = growth as untreated, 0 = no growth, -100 = all killed)
Assay [1] deals with SR leukemia. To be noted: 10 µM unless noted.
Assay [2] has as its system RPMI-8226 leukemia. To be noted: 10 µM unless noted.
In assay [3] the test system is OVCAR-8 ovarian. As to conditions: 10 µM unless noted.
For assay [4], the system named is OVCAR-5 ovarian. As to conditions: 10 µM unless noted.
Assay [5] deals with OVCAR-4 ovarian. To be noted: 10 µM.
Assay [6] has as its system IGROV1 ovarian. To be noted: 10 µM unless noted.
The test system of assay [7] is OVCAR-3 ovarian. As to conditions: 10 µM unless noted.
Assay [8] has as its system HS 578T breast. To be noted: 10 µM unless noted.
Assay [9] deals with NCI/ADR-RES ovarian. As to conditions: 10 µM unless noted.
In assay [10] the test system is T-47D breast. As to conditions: 10 µM unless noted.
Assay [11] relates to BT-549 breast. To be noted: 10 µM unless noted.
Assay [12] has as its system MDA-MB-435 melanoma. To be noted: 10 µM unless noted.
For assay [13], the system named is SW-620 colon. To be noted: 10 µM unless noted.
Assay [14] deals with MCF7 breast. As to conditions: 10 µM unless noted.
Assay [15] concerns HCT-116 colon. As to conditions: 10 µM unless noted.
Assay [16] concerns HCC-2998 colon. As to conditions: 10 µM unless noted.
Assay [17] has as its system KM12 colon. To be noted: 10 µM unless noted.

With `CCN1c2ccccc2C(Cl)(c2ccc(N(C)C)cc2)c2ccccc21`, the growth in assay [1] was 22.6%; in assay [2], -28.8% (active); in assay [3], 17.9%; in assay [4] it was 107%; in assay [5] it was 75.2%; in [6] it was -20.3% (active). Moreover, the growth was 23.2% in assay [7]; 102% in [8]; 85.8% in assay [9]; 54.9% in [10]; 62.1% in [11]; 23.3% in assay [12]. The growth in assay [13] was 12.2%; in [14], 76.2%; in [15] it was 17.5%; in [16], 78%; in assay [17], 21.9%.
As for `Cc1cccc(C[C@H](NC(=O)Nc2ccc(C)cc2F)C(=O)N[C@@H]2C(=O)N3C[C@H](O)C[C@H]3C(=O)N3CCN(C)C[C@H]3C(=O)N[C@@H](C)C(=O)N3C[C@H](C)C[C@H]3C(=O)O[C@H]2C)c1`, the growth in assay [1] is 34.5%; in assay [2] it was 28.2%; in assay [3], 50.8%; in [4], 42.7%; in assay [5] it was 12.9%; in assay [6], 52.3%. For the same compound, the growth was 24.4% in assay [7]; 50.8% in assay [8]; 114% in assay [9]; 25.9% in [10]; 22.1% in [11]; 21.8% in [12]. Also, the growth is 47.6% in [13]; 26.7% in [14]; 14.8% in [15]; 35.7% in assay [16]; 43.7% in [17].
Turning to `CNC(=O)c1cc(Oc2ccc3nc(NC(=O)c4ccc5ncccc5c4)sc3c2)ccn1`, the growth is 88.8% in assay [1]; 71.9% in assay [2]; 100% in assay [3]; 106% in assay [4]; 87.4% in assay [5]; 93.3% in [6]. In addition, the growth was 98.9% in [7]; 108% in [8]; 88.8% in [9]; 51.3% in [10]; 82.4% in assay [11]; 91.6% in [12]. Moreover, the growth in [13] was 112%; in assay [14], 88%; in [15] it was 103%; in assay [16], 106%; in assay [17], 101%.
On to `COc1cc(NCc2cn(-c3ccc(C(=O)O)cc3)nc2-c2ccc(C(=O)O)cc2)cc(OC)c1OC`, for which the growth in assay [1] is 114%; in assay [2] it was 93.2%; in assay [3] it was 101%; in [4], 94.8%; in [5], 94.4%; in assay [6] it was 97.1%. Also, the growth in assay [7] was 106%; in [8] it was 95.6%; in [9], 107%; in assay [10], 93.7%; in assay [11], 96.2%; in assay [12], 102%. The growth in assay [13] is 92%; in assay [14] it was 93.3%; in assay [15], 97.5%; in assay [16] it was 104%; in assay [17], 100%.
Turning to `CC(=O)Nc1ccc2nc3ccc(NC(C)=O)cc3[n+](-c3ccccc3)c2c1`, the growth in [1] is 83.7%; in assay [2], 62.1%; in [3] it was 93.5%; in assay [4], 113%; in assay [5], 86%; in assay [6], 92.8%. Moreover, the growth in [7] is 49.2%; in assay [8], 263%; in assay [9], 107%; in assay [10] it was 93.4%; in assay [11], 101%; in [12] it was 123%. Besides, the growth is 116% in assay [13]; 73.1% in assay [14]; 95.6% in [15]; 108% in assay [16]; 116% in [17].
`Cc1ccccc1-n1nnc(C(=O)Nc2nc3ccc(F)cc3s2)c1C`: the growth in [1] was 55.9%; in [2], 45%; in [3], 73.2%; in [4], 82.2%; in assay [5], 10.6%; in assay [6] it was 75.7%. The growth in [7] is 57.9%; in assay [8] it was 73.6%; in assay [9] it was 60.7%; in assay [10], 18.1%; in assay [11], 36.8%; in assay [12], 59.2%. The growth in [13] was 85.5%; in assay [14], 65.3%; in assay [15], 46.5%; in [16], 78.6%; in [17] it was 72.4%.
